Screening results deposited in PubChem by National Center for Advancing Translational Sciences (NCATS).
LASV entry inh = Lassa virus entry inhibition. Lassa virus pseudotype entry inhibition, cell reporter. Potency, µM (doses to about 37.9 µM), without a hit: top-dose activity change, negative = inhibition, most hits filed as inhibitors. 300,000 tested, 1.2% active. AID 540256; calls by dose curve; tested in HEK293 cells; further: potency means the concentration at half of the fitted maximal effect; on the % scale 0 is the no-effect control and ±100 the full control effect; nearly all actives have a fitted effect of over 50% in size
MARV entry inh = Marburg virus entry inhibition. 300,000 tested, 1.8% active. Marburg virus pseudotyped entry inhibition, cell reporter. Potency, µM (titrated, usually from 37.8 µM), for the others: at the top dose activity change, negative = inhibition, usual class: inhibitors; calls by dose curve; tested in HEK293 cells; further: potency means the concentration at half of the fitted maximal effect; on the % scale 0 is the no-effect control and ±100 the full control effect
Cycloheximide cs = counter-screen hit for Shiga toxin inhibitors, cycloheximide | 300,000 tested, 12% active | cell reporter, cycloheximide protein synthesis inhibition counterscreen | max response, %; in the data active means max response mostly above about 13%, no sharp cut-off; inactive means mostly below about 14%; further: read at 38.3 µM for the half of the compounds with a filed dose; 0% is about no effect
Shiga toxin inh = Shiga toxin inhibition; Vero cells, Shiga toxin protein synthesis inhibition reporter; inhibition, % at 38.7 µM; 290,000 tested, 9.2% active; AID 2315; in the data active means inhibition mostly above about 28%, no sharp cut-off; inactive means mostly below about 43%; further: 0% is about no effect
Numbers without * were called inactive; [ ] = dose if it differs, or a comment. Most compounds without a hit are left out; they make up all but 12% or so of the library.

How did COc1ccccc1C(CNC(=O)C(CCSC)NC(=O)c1ccccc1Cl)N1CCCC1 (configuration not stated) do in these assays?
LASV entry inh: 6%; MARV entry inh: 2.8µM*

What do the screens show for `C/C(N)=C(/C#N)C(=O)CSc1nnc(-c2ccc3c(c2)OCO3)o1`?
LASV entry inh: inconclusive; MARV entry inh: inconclusive; Cycloheximide cs: 44*; Shiga toxin inh: 99*

What do the screens show for `Cc1c(Cl)cn2c(=O)cc(CN(C)Cc3nc4ccccc4c(=O)[nH]3)nc2c1Cl`?
Cycloheximide cs: 26; Shiga toxin inh: 5

Results for O=C(CSc1nnnn1-c1ccc2c(c1)OCO2)NCc1cccs1 ?
LASV entry inh: -19%; MARV entry inh: 36%; Cycloheximide cs: 27*; Shiga toxin inh: active

What do the screens show for `O=C(Nc1nc(SCc2ccc(F)cc2)ns1)c1ccco1`?
LASV entry inh: inconclusive; MARV entry inh: inconclusive; Cycloheximide cs: 16*; Shiga toxin inh: 34

How did CCOC(=O)c1cccc2c(=O)c(C(=O)c3ccc(Cl)cc3)c(C(=O)OC)[nH]c12 do in these assays?
LASV entry inh: 4%; MARV entry inh: inconclusive; Cycloheximide cs: -5; Shiga toxin inh: -13

How did COCCCn1nnnc1SCC(=O)N1CCCC1 do in these assays?
LASV entry inh: 2%; MARV entry inh: 30%; Cycloheximide cs: -4; Shiga toxin inh: -28

What do the screens show for `O=C1N=C(N2CCN(c3ccccc3)CC2)SC1Cc1ccccc1` (configuration not stated)?
LASV entry inh: 0%; MARV entry inh: -16%; Cycloheximide cs: 14*; Shiga toxin inh: 32

What do the screens show for `CC(=O)OCOC(=O)CNc1ccccc1OCCOc1ccccc1NCC(=O)OCOC(C)=O`?
Cycloheximide cs: -10; Shiga toxin inh: -7

What do the screens show for `O=C(c1ccc2c(c1)OCCO2)N1CCN(Cc2ccccc2)CC1`?
LASV entry inh: 3%; MARV entry inh: 2%; Cycloheximide cs: 15*; Shiga toxin inh: 38

How did Cc1ccc(-c2csc3ncnc(N4CCN(C(=O)c5ccco5)CC4)c23)cc1 do in these assays?
LASV entry inh: inconclusive; MARV entry inh: -30%

How did CCOC(=O)c1c(CSc2ccc(CC)cc2)oc2ccc(O)c(CN(C)C)c12 do in these assays?
LASV entry inh: inconclusive; MARV entry inh: 4.5µM*; Cycloheximide cs: -6; Shiga toxin inh: -10

How did CCn1c(=O)c2sccc2n2c(CCC(=O)N3CCN(c4ccc(C(C)=O)cc4)CC3)nnc12 do in these assays?
LASV entry inh: -3%[46.1 µM]; MARV entry inh: 3%[46.1 µM]

How did CSc1nc2ccc(NC(=O)c3ccc(F)c(F)c3)cc2s1 do in these assays?
LASV entry inh: -7%[46.1 µM]; MARV entry inh: inconclusive; Cycloheximide cs: 39*; Shiga toxin inh: 41*

How did COc1ccccc1/C=C1\NC(=S)N(CC2CCCO2)C1=O (configuration not stated) do in these assays?
LASV entry inh: 2%; MARV entry inh: -1%; Cycloheximide cs: 27*; Shiga toxin inh: 40

Results for COc1ccccc1CC(=O)NCc1csc(-c2cccs2)n1 ?
LASV entry inh: -27%; MARV entry inh: 1%[14.2 µM]; Cycloheximide cs: 47*; Shiga toxin inh: 68*

How did COc1ccccc1N1CCN(c2nc3ccccn3c(=O)c2C=O)CC1 do in these assays?
LASV entry inh: inconclusive; MARV entry inh: -22%; Cycloheximide cs: 29*; Shiga toxin inh: 35*

Results for Cc1ccc(C)c(SCC(=O)Nc2cccnc2Cl)c1 ?
Cycloheximide cs: 2; Shiga toxin inh: -10

Results for c1ccc2c(-c3cn4ccccc4n3)c[nH]c2c1 ?
Cycloheximide cs: 43*; Shiga toxin inh: 142*

How did Cc1ccc(OCCSc2nc(N)cc(N)n2)cc1 do in these assays?
LASV entry inh: inconclusive; MARV entry inh: -2%[46.1 µM]; Cycloheximide cs: 53*; Shiga toxin inh: 130*

What do the screens show for `Cn1cc(SCC(=O)N2CCN(c3ccccc3)CC2)c2ccccc21`?
Cycloheximide cs: -9; Shiga toxin inh: -5

How did Cc1cccn2c(N)c(-c3ccccc3)nc12 do in these assays?
LASV entry inh: 3%; MARV entry inh: -28%; Cycloheximide cs: 20*; Shiga toxin inh: 26

Results for Cc1cccc(SCC(=O)Nc2ccccc2[N+](=O)[O-])c1 ?
LASV entry inh: 14%[46.1 µM]; MARV entry inh: 3%[46.1 µM]; Cycloheximide cs: 16*; Shiga toxin inh: 38

How did CCCC(=O)OCC(=O)Nc1ccc(N=Nc2ccccc2)cc1 do in these assays?
LASV entry inh: inconclusive; MARV entry inh: inconclusive; Cycloheximide cs: 62*; Shiga toxin inh: 84*

What do the screens show for `Cn1cc(CCC(=O)N2CCCC(C(=O)c3cccc4ccccc34)C2)cn1` (configuration not stated)?
LASV entry inh: 9%; MARV entry inh: 9%[46.1 µM]; Cycloheximide cs: 36*; Shiga toxin inh: 21

Results for O=C(O)CCC(=O)c1ccc2c(c1)OCCCO2 ?
LASV entry inh: 5%; MARV entry inh: 14%; Cycloheximide cs: 11; Shiga toxin inh: 4

Results for Cc1nc2sc(C(=O)Nc3ccccc3)c(N)c2c(C)c1[N+](=O)[O-] ?
LASV entry inh: -22%; MARV entry inh: -36%; Cycloheximide cs: 50*; Shiga toxin inh: 91*

How did Cn1nnnc1SCc1csc(Nc2ccccc2)n1 do in these assays?
LASV entry inh: 0%; MARV entry inh: -6%; Cycloheximide cs: 28*; Shiga toxin inh: 123*

Results for O=C(NCc1ccccn1)C(C(=O)c1cccc([N+](=O)[O-])c1)n1cc(Cl)ccc1=O (configuration not stated) ?
Cycloheximide cs: 12; Shiga toxin inh: 25

Results for CCN1CCN(C(c2cccc(OC)c2)c2c(O)cc(C)n(Cc3ccco3)c2=O)CC1 (configuration not stated) ?
LASV entry inh: -3%[46.1 µM]

Results for CCn1c(CN2CCCCC2)nc2cc(NC(=O)c3ccc([N+](=O)[O-])cc3)ccc21 ?
LASV entry inh: -2%[46.1 µM]; MARV entry inh: inconclusive

What do the screens show for `Cc1nn(CC(=O)N(C)c2c(N)n(Cc3ccccc3)c(=O)[nH]c2=O)c(C)c1[N+](=O)[O-]`?
LASV entry inh: 13%; MARV entry inh: inconclusive

Results for Cc1ccc(CC(=O)Nc2cc(C)on2)cc1 ?
LASV entry inh: 10%; MARV entry inh: 8%; Cycloheximide cs: 8; Shiga toxin inh: 29

How did C(=N\Nc1nc2ccccc2[nH]1)/c1cccc2cccnc12 do in these assays?
Cycloheximide cs: 47*; Shiga toxin inh: 79*

How did CC(C)(C)c1ccc(C(=O)NCCN2CCCC2)cc1 do in these assays?
Cycloheximide cs: 2; Shiga toxin inh: -4

How did O=C(NNC(=O)C1[C@H]2CCCC[C@@H]12)NC1CCCCC1 (some centres not stated) do in these assays?
LASV entry inh: 5%; MARV entry inh: -3%; Cycloheximide cs: 7; Shiga toxin inh: 24

Results for Cc1ccc(Nc2nc3ccccc3n3nnnc23)cc1 ?
LASV entry inh: -21%; MARV entry inh: inconclusive; Cycloheximide cs: 26*; Shiga toxin inh: 71*

How did COc1ccc(NC(=O)/C(=C\c2ccc3c(c2)OCO3)NC(C)=O)cc1 do in these assays?
LASV entry inh: inconclusive; MARV entry inh: inconclusive; Cycloheximide cs: 59*; Shiga toxin inh: 67*

Results for O=C(Cn1nc(N2CCN(c3ccccc3)CC2)ccc1=O)NCc1cccc(Cl)c1 ?
LASV entry inh: 2%[46.1 µM]

What do the screens show for `Cc1cc(C)nc(Nc2n[nH]c(-c3cccc4ccccc34)n2)n1`?
MARV entry inh: -2%; Cycloheximide cs: 19*; Shiga toxin inh: 27
